Test results: PubChem BioAssay
Calls of active or inactive are those of the source.

Experiments:
[1] = tested on: Plasmodium falciparum Sir2 (PF13_0152, Sir2A); test: Plasmodium falciparum Sir2A binding compounds – biochemical, small-molecule microarray, 635 nm fluorescence, primary screen (AID 1098); conditions: fluorescence 635 nm, higher = more signal;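 further: score merges spot fluorescence intensity with its signal-to-noise ratio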
[2] = probe aDKK1 binding to arrayed compounds – biochemical, biotinylated probe, 635/667 nm fluorescence, primary screen (AID 1099); conditions: small-molecule microarray, higher = more signal;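 further: score merges 667nm spot fluorescence with signal to noise across triplicate slides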
[3] = probe aCHRDL2 binding to arrayed compounds – biochemical, biotinylated probe, 635/667 nm fluorescence, primary screen (AID 1100); conditions: small-molecule microarray, higher = more signal
[4] = change in splice reporter luminescence, either direction, cell-based, HEK293, spliceosome inhibition project, primary screen (AID 1101); conditions: HEK293 splicing luciferase reporter, 24 h, higher = more signal, called active from +8 up or from −8 down;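 further: HEK293 cells carrying a splicing-competent luciferase reporter gene; test concentration not given here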
[5] = target: Fibroblast growth factor 10 (Homo sapiens) (UniProt O15520); test: compounds binding fibroblast growth factor 10 – biochemical, small-molecule microarray, 635 nm fluorescence, primary screen (AID 1102); conditions: FGF10 binding, fluorescence 635 nm, higher = more signal
[6] = tested on: glycogen synthase kinase-3 (GSK3A per assay name; protocol says GSK3B); test: compounds binding glycogen synthase kinase-3 – biochemical, small-molecule microarray, 635 nm fluorescence, GSK3A, primary screen (AID 1103); conditions: fluorescence 635 nm, higher = more signal; further: the record names both GSK3A and GSK3B
[7] = target: Epidermal growth factor receptor (Homo sapiens) (UniProt P00533); test: compounds binding epidermal growth factor receptor – biochemical, small-molecule microarray, 635 nm fluorescence, primary screen (AID 1104); conditions: EGFR binding, higher = more signal;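 further: score merges 667 nm emission intensity with spot signal to noise over triplicate slides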
[8] = target: Follistatin-related protein 3 (Homo sapiens) (UniProt O95633); test: compounds binding follistatin-related protein 3 – biochemical, small-molecule microarray, 635 nm fluorescence, primary screen (AID 1105); conditions: FSTL3 binding, higher = more signal;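 further: score merges emission near 667 nm and signal to noise per printed spot across three slides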
[9] = target: Dickkopf-related protein 1 (Homo sapiens) (UniProt O94907); test: small molecules binding DKK1 protein – biochemical, small-molecule microarray, 635 nm fluorescence scan, primary screen (AID 1106); conditions: higher = more signal;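 further: score merges emission near 667 nm with signal to noise over three replicate slides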
[10] = tested on: Inhibin beta A chain (activin A); test: small molecules binding activin A – biochemical, small-molecule microarray, 635 nm fluorescence scan, primary screen (AID 1107); conditions: INHBA, higher = more signal;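 further: mouse activin A protein probed at 4.33 µg/mL on printed slides; score merges bound-protein fluorescence near 667 nm with spot signal-to-noise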
[11] = tested on: Human papillomavirus type 1a protein E7 (residues 44-93); test: small molecules binding HPV E7 44-93 – biochemical, small-molecule microarray, residues 44-93, 635 nm fluorescence, primary screen (AID 1108); conditions: fluorescence 635 nm, higher = more signal;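 further: E7 fragment applied at 1 µg/mL in TBST for 1 h at 4 C; score combines spot fluorescence with its signal to noise ratio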
[12] = hepatitis C replication reporter changes, two-sided – Huh7 cells, luciferase reporter, HCV replication inhibitor project, primary screen (AID 1109); conditions: Huh7 HCV replicon luciferase reporter, 48 h; higher = more signal;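 further: huh7 hepatoma cells harbouring a luciferase neomycin HCV replicon reporter; luciferase luminescence as measure of HCV replicon replication; test concentration not given here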
[13] = target: Left-right determination factor 2 (Homo sapiens) (UniProt O00292); test: small molecules binding LEFTY2 protein – biochemical, small-molecule microarray, 635 nm fluorescence scan, primary screen (AID 1110); conditions: higher = more signal
[14] = target: Calmodulin-1 (Homo sapiens) (UniProt P0DP23); test: small molecules binding calmodulin-1 with EGTA – biochemical, small-molecule microarray, Cy5-labelled CALM1, profiling panel (AID 1111); conditions: Cy5-CALM1 binding fluorescence, higher = more signal;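 further: labelled calmodulin applied in Tris saline Tween buffer holding calcium plus EGTA and DTT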
[15] = target: Calmodulin-1 (Homo sapiens) (UniProt P0DP23); test: small molecules binding Ca-loaded calmodulin-1 – biochemical, small-molecule microarray, Cy5-labelled CALM1, plus calcium, artefact control for SMM control-protein annotation, profiling panel (AID 1112); conditions: Cy5-CALM1 binding fluorescence, higher = more signal;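 further: score merges spot fluorescence with signal to noise from triplicate slides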
[16] = probe aWnt5a binding to arrayed compounds – biochemical, biotinylated probe, 635/667 nm fluorescence, primary screen (AID 1113); conditions: small-molecule microarray, higher = more signal;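 further: score merges 667 nm fluorescence intensity with signal-to-noise per printed feature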
[17] = probe aShh binding to arrayed compounds – biochemical, biotinylated probe, 635/667 nm fluorescence, primary screen (AID 1114); conditions: small-molecule microarray, higher = more signal;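 further: probe is biotin-labelled aShh protein from a stem cell growth factor screen; measures binding of labelled protein to compounds printed on the slide; score merges feature fluorescence at 667 nm with signal-to-noise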
[18] = probe aNog binding to arrayed compounds – biochemical, biotinylated probe, 635/667 nm fluorescence, primary screen (AID 1115); conditions: small-molecule microarray, higher = more signal;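 further: probe is biotinylated aNog protein used at 0.15 µg/mL for 1 h at 4 C; z-score combines 667 nm fluorescence of each spot with its signal to noise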
[19] = target: Torsin-1A-interacting protein 1 (Homo sapiens) (UniProt Q5JTV8); test: compound microarray binding of lysate hLAP1 – cell lysate, small-molecule microarray, COS7 lysate, 635/667 nm fluorescence, primary screen (AID 1116); conditions: 635 nm fluorescence, higher = more signal
[20] = target: Alpha-bungarotoxin (Bungarus multicinctus) (UniProt P60615); test: compounds binding labelled alpha-BTX control protein – biochemical, small-molecule microarray, Alexa647 label, 635/667 nm fluorescence, artefact control for SMM control protein annotation, profiling panel (AID 1117); conditions: alpha-BTX-A647 binding fluorescence, higher = more signal
Alpha-bungarotoxin (Bungarus multicinctus), sequence (P60615 whole entry, looked up): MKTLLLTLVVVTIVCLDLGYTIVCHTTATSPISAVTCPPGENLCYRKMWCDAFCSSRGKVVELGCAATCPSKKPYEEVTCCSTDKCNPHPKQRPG

Fibroblast growth factor 10 (Homo sapiens), sequence (O15520 whole entry, looked up): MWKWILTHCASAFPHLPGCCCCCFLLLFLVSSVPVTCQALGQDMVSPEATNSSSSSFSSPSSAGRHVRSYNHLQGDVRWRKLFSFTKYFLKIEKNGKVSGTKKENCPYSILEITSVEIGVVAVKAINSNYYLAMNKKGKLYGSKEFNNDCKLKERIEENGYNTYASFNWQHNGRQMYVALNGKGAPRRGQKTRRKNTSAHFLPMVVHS
Epidermal growth factor receptor (Homo sapiens), sequence (P00533 whole entry, looked up): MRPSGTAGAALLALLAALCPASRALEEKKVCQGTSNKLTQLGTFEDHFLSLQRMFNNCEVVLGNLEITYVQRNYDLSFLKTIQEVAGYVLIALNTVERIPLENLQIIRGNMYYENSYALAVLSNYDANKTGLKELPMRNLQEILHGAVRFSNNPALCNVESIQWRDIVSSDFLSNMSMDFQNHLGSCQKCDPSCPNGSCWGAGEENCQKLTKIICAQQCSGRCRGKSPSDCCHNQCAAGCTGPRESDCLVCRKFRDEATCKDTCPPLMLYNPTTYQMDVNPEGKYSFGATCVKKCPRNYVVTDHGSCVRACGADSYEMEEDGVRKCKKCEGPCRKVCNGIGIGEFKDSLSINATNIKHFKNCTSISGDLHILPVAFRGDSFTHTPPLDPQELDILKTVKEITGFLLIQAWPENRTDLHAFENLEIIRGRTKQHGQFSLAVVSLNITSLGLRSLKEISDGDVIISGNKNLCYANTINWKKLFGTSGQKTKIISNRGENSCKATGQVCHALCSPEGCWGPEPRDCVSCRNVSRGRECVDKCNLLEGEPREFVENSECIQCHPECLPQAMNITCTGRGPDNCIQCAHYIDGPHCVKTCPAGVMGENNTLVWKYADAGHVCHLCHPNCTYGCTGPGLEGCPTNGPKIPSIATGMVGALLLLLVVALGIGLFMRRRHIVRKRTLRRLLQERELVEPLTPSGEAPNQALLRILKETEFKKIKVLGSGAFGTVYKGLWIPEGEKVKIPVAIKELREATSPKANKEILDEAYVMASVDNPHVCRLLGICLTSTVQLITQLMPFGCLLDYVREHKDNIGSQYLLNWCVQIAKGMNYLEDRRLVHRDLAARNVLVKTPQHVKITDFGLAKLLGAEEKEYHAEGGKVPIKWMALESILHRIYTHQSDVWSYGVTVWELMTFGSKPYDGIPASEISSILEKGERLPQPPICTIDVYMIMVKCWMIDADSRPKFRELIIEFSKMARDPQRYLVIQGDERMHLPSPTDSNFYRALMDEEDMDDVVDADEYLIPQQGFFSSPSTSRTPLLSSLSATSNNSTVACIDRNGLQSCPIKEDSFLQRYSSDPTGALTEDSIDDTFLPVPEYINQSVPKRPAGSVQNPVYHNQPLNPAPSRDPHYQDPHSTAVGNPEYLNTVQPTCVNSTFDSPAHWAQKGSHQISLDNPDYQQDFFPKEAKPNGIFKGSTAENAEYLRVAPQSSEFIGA
Left-right determination factor 2 (Homo sapiens), sequence (O00292 whole entry, looked up): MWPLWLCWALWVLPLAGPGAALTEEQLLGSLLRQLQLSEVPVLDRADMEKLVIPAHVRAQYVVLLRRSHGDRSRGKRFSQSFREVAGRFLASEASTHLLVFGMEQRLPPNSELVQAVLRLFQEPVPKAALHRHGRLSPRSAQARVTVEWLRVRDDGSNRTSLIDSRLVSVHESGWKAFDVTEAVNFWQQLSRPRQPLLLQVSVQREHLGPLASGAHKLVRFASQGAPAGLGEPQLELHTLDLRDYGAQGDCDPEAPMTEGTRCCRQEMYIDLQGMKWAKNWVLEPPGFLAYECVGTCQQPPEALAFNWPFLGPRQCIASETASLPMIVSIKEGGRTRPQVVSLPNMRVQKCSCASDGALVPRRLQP
Torsin-1A-interacting protein 1 (Homo sapiens), sequence (Q5JTV8 whole entry, looked up): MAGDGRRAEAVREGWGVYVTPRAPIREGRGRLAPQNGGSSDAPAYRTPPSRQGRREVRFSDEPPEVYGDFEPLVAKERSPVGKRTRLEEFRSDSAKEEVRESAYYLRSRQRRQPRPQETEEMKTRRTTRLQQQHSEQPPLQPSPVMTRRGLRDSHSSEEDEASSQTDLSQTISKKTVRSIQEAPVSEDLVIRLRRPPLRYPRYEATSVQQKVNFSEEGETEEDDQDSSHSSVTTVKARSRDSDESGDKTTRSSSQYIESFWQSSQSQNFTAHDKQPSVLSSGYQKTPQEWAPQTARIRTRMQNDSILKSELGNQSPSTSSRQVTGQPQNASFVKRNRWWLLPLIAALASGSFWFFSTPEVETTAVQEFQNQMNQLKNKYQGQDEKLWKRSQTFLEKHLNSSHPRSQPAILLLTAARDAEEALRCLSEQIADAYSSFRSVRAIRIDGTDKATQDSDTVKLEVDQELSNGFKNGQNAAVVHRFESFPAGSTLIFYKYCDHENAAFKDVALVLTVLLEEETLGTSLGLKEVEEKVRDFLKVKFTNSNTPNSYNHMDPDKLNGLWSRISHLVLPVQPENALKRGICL
Dickkopf-related protein 1 (Homo sapiens), sequence (O94907 whole entry, looked up): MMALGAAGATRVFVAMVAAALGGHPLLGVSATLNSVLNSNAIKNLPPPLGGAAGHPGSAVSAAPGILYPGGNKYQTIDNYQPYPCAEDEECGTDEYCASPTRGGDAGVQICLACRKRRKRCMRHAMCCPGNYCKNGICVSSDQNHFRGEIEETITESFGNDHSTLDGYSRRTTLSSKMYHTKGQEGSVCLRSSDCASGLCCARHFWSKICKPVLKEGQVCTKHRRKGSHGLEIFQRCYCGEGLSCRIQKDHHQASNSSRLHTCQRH
Follistatin-related protein 3 (Homo sapiens), sequence (O95633 whole entry, looked up): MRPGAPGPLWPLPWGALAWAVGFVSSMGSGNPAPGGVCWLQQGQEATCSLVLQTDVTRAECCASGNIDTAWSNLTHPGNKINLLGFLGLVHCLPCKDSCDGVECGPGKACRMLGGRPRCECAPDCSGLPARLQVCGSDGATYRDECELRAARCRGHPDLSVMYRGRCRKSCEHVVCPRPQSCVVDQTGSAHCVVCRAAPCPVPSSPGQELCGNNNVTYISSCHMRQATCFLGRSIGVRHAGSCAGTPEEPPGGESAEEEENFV

Structure (SMILES) | composite z-score [1] | composite z-score [2] | composite z-score [3] | z-score [4] | composite z-score [5] | composite z-score [6] | composite z-score [7] | composite z-score [8] | composite z-score [9] | composite z-score [10] | composite z-score [11] | z-score [12] | composite z-score [13] | composite z-score [14] | composite z-score [15] | composite z-score [16] | composite z-score [17] | composite z-score [18] | composite z-score [19] | composite z-score [20]
C[C@H]1NC(=O)[C@@H](C)NC(=O)[C@@]23C(=O)N[C@@H](Cc4ccccc4)C2[C@H](C)[C@@]2(C)O[C@H]2C3/C=C/C/C=C\CNC1=O (stereo not given in full) | 1.66 | -0.581 | -0.781 | -0.697 (inactive) | 0.14 | 0.0002 | 0.0021 | 0.171 | 0.422 | 1.28 | -0.569 | -0.175 | 0.182 | -0.809 | -1.32 | -0.0758 | -0.221 | -0.0684 | -0.485 | 0.393
CSCC[C@@H]1NC(=O)CC=C[C@@H](C)COC(=O)[C@H](CCSC)NC(=O)CC=C[C@@H](C)COC1=O | -0.191 | -0.396 | -0.607 | -1.02 (inactive) | 0.435 | 0.0287 | 0.434 | 0.678 | 1.12 | -0.149 | -0.507 | -0.116 | 0.42 | -1.21 | -0.58 | -0.168 | 0.0756 | -0.255 | -0.242 | -0.222
COc1ccc([Si](C)(C)[C@H]2[C@H](CC(=O)N(CCO)Cc3ccccc3)O[C@@]3(C(=O)N(C)c4ccccc43)[C@@H]2C)cc1 | 0.624 | -0.29 | -0.519 | -1.44 (inactive) | 1.19 | 0.25 | 0.631 | 0.996 | 1.05 | 0.92 | 1.3 | -3.22 | 0.664 | -0.416 | -0.398 | -0.0182 | -0.141 | -0.52 | 0.188 | 0.238
C=CCN1C(=O)[C@@]2(Cc3ccccc3)N=C(c3ccc(OCCCO)cc3)O[C@H]2c2ccccc21 | 1.59 | 1.07 | 1.19 | -0.298 (inactive) | 0.534 | 0.876 | 0.96 | 0.956 | 0.613 | 0.965 | 0.974 | -2.44 | 0.525 | 0.0185 | 0.192 | -0.0814 | 0.0469 | 0.79 | 2.15 | 1.66
COCCOC(=O)N1C(=O)[C@@]2(c3cc(C#CCNC(N)=O)ccc31)[C@H](c1ccccc1OCCO)N1[C@H](c3ccccc3)[C@H](c3ccccc3)OC(=O)[C@H]1[C@@H]2C(=O)NC[C@H](O)c1ccccc1 | 1.08 | 0.0288 | 0.352 | 0.408 (inactive) | 1.18 | 0.618 | 0.134 | 1 | 0.117 | 0.203 | 1.44 | -1.1 | 0.391 | 1.07 | 0.527 | -0.0239 | 0.0639 | 0.385 | 0.867 | 2.05
C=C(COC)C(=O)CC[C@H](OC(=O)c1ccccc1-c1ccccc1C(=O)O)c1cccc(OCCO)c1 | 1.74 | -0.0615 | -0.462 | -3.03 (inactive) | 1.71 | 0.829 | 0.397 | 1.33 | 1.94 | 1.01 | 1.4 | -3.1 | 0.757 | 3.03 | 0.733 | 0.0519 | -0.17 | 0.0519 | 3.73 | -0.151
